Most compounds without a hit are left out; they make up all but 1.2% or so of the library.
F-actin modifier: cytoskeleton assembly modification | HUVEC TNFa F-actin phalloidin imaging, high content | inhibition, % at 2 µM | 91,000 tested, 0.18% active;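 active = inhibition above the batch mean plus 3 SD and confirmed as a hit by visual image inspection, cut at about 30% in these data, passing the limit was not always enough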
SDO1 yeast rescue: compounds rescuing growth of sdo1-depleted yeast, bone marrow failure model; AID 817; S. cerevisiae sdo1-depleted JHY4D growth rescue, OD600 30 h; hits give high values; pdr5 snq2 efflux-pump mutant strain; z-score at 10 µM; 140,000 tested, 0.21% active;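 active = z-score above 3 at both the 24 hr and the 30 hr optical density reads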
HUVEC tox TNFa: HUVEC cytotoxicity counter-screen, TNF alpha stimulated; 93,000 tested, 0.17% active; AID 848; cell count reduction, % at 2 µM; HUVEC TNFalpha-stimulated, Hoechst cell count, imaging;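 active = cell count reduction exceeding the screen mean by over 5 SD, scaled to untreated wells per plate, cut at about 78% in these data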;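 note: cells counted after 24 h of TNF alpha exposure following the 1 h pretreatment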
VCAM1 TNFa inh: reduces TNF alpha induced VCAM1 expression in HUVEC; AID 802; HUVEC TNFa-induced VCAM-1 immunofluorescence, high-content imaging; inhibition, % at 2 µM; 95,000 tested, 0.48% active;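 active = inhibition above the batch mean plus 3 SD, with images confirmed as a hit by eye, cut at about 37% in these data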
E-sel TNF inh: TNF alpha driven E-selectin expression inhibition; inhibition, % at 2 µM; 120,000 tested, 0.71% active; HUVEC TNFa-induced E-selectin immunofluorescence, high content;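 active = inhibition above the batch mean plus 3 SD, and confirmed as a hit on visual image review, cut at about 43% in these data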
Phagocyt inh: macrophage phagocytosis inhibition; J774A.1 macrophage IgG-bead phagocytosis, imaging; 110,000 tested, 0.07% active; inhibition, % at 5 µM;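 active = inhibition above the mean of the plate negative controls plus 5 SD, cut at about 13% in these data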;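 note: phagocytic index as fraction of beads internalized from green versus red external bead signal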
Numbers stand for hits; i = inactive; ? = inconclusive; nt = no result shown; + = active, no number.

SMILES	F-actin modifier	SDO1 yeast rescue	HUVEC tox TNFa	VCAM1 TNFa inh	E-sel TNF inh	Phagocyt inh
Cc1ccc(NC(=O)/C(Cl)=C/c2ccccc2)cc1C	nt	i	nt	nt	i	i
CCCN(CC1CCCO1)C(=O)CCc1nnc(-c2cc(C)on2)o1 (centres undefined)	nt	nt	nt	nt	i	nt
CCOC(=O)CC(=O)CSc1nc2c(sc(=S)n2-c2ccccc2)c(=O)[nH]1	i	i	i	i	nt	i
Clc1ccccc1CSc1snnc1-c1ccccc1	i	i	i	i	i	i
Cc1nn(-c2ccccc2)c(Cl)c1CN(C(=O)CCl)c1ccc(Cl)cc1	nt	i	nt	nt	nt	i
CC(=O)c1c(C)[nH]c(C(=O)Nc2nc(-c3ccc(Cl)cc3)cs2)c1C	nt	i	nt	nt	nt	nt
O=C(c1ccc([N+](=O)[O-])cc1)N(Cc1ccc(Br)cc1)N1C(=O)CCCC1=O	nt	i	i	i	98	i
O=c1cc(C(Cl)(Cl)Cl)oc2c1ccc1ccccc12	i	i	i	80	i	i
COC(=O)c1ccsc1NC(=O)C1=COCCO1	i	i	92	i	nt	i
COc1ccc(NS(=O)(=O)c2ccc3nc(COc4ccc(Cl)c(C)c4)[nH]c3c2)cc1	nt	i	nt	nt	i	i
COc1cc(/C=C/C(=O)OCC(=O)Nc2ccc3c(c2)OCCO3)ccc1OCC#N	nt	i	nt	nt	i	i
C=CCN1CCN(C(c2cc(OC)ccc2OC)c2nnnn2CC2CCCO2)CC1 (centres undefined)	i	i	i	i	71	i
CCCOc1ccc([N+](=O)[O-])cc1C1NC(=S)NC(c2ccccc2)=C1C(=O)OCC (centres undefined)	i	i	i	i	70	nt
c1cc2c(cc1CN1CCOCC1)OCO2	i	i	i	i	i	i
Clc1ccc(-c2nnc(-c3ccco3)o2)cc1	i	i	i	i	77	nt
Cc1cc(C(=O)CSc2nncn2C)c(C)n1-c1ccccc1	nt	nt	nt	nt	i	nt
CCC(CC)n1[nH]c(=O)c2c(C)cc(C)nc21	i	i	81	i	i	i
CC1(C)CC(=O)C2=C(C1)NCN(Cc1ccc3c(c1)OCO3)C2	i	i	i	i	49	i
O=[N+]([O-])/C=C/c1c(OCc2ccccc2)ccc2ccccc12	nt	i	i	56.3	i	nt
Cc1cc(NC(=O)C2C3C=CC(C3)C2C(=O)O)no1 (centres undefined)	?	i	100	?	i	i
COc1cccc(N2CC(C(=O)Nc3nnc(SCC(=O)c4ccccc4)s3)CC2=O)c1 (centres undefined)	nt	i	nt	nt	61	i
O=C(Nc1nccs1)C1CCCN1S(=O)(=O)c1ccc(F)cc1 (centres undefined)	i	i	i	i	i	+
COc1ccc(N2C(=O)CSC2c2cccs2)cc1 (centres undefined)	nt	i	nt	nt	i	i
CCCOC(=O)c1ccc(NC(=O)Oc2ccccc2)cc1	i	i	100.0	?	i	nt
O=C(/C=C/c1ccc2c(c1)OCO2)Nc1nc2ccccc2s1	nt	i	nt	nt	61.6	i
SMILES	F-actin modifier	SDO1 yeast rescue	HUVEC tox TNFa	VCAM1 TNFa inh	E-sel TNF inh	Phagocyt inh
CC1=C(C#N)C(Nc2cccc(C)n2)(C(F)(F)F)C(=O)N1 (centres undefined)	i	i	82	91	nt	i
CC(C)OC(=O)c1ccc(NC(=O)Cn2c(-c3nonc3N)nc3ccccc32)cc1	i	i	i	i	i	nt
Cc1nc([N+](=O)[O-])c(Sc2nc3ccccc3n2C)n1Cc1ccccc1	nt	i	nt	nt	nt	i
CCN(CC(=O)NC1CCCCC1)S(=O)(=O)c1ccc(Cl)cc1	i	i	i	i	i	i
CCOc1ccc(N(C(C)C(=O)Nc2ccc(OC)cc2)S(C)(=O)=O)cc1 (centres undefined)	i	i	i	i	i	i
O=C(COC(=O)Cc1c(Cl)cccc1Cl)Nc1ccc(OC(F)(F)F)cc1	nt	i	nt	nt	nt	i
COc1ccc(N2C(=O)CC(NC3CCCCNC3=O)C2=O)cc1 (centres undefined)	35	i	i	i	i	nt
CCOC(=O)c1ccc(-n2c(=S)sc3c(=O)[nH]c(C)nc32)cc1	i	i	i	87	i	i
Cc1nnc2n(C3CCCCC3)c(=O)c3c4c(sc3n12)COC(C)(C)C4	i	i	94	i	nt	i
O=C(COC(=O)c1ccc(Cl)cc1O)NC(=O)C1CCCCC1	nt	nt	nt	nt	i	nt
CCn1c(SCC(=O)Nc2ccccc2)nnc1C1CCCCC1	i	i	i	i	60	nt
Cc1ccc(Cn2ccc(NC(=O)c3nn(C)cc3[N+](=O)[O-])n2)cc1	nt	i	nt	nt	nt	i
CC(C)c1ccc(NC(=O)N(CCc2nc3ccccc3[nH]2)C2CCCC2)cc1	i	i	i	i	i	nt

Compound activity deposited in PubChem by several laboratories.
